This is one part of a sample in which hits are shown more often than they occur.
CBX7 AlphaScr: inhibitors of human CBX7 binding to H3K27me3 peptide | O95931 | AlphaScreen His6-CBX7 / biotin-H3K27me3 peptide binding; stronger effect = lower value | normalised signal (fraction of DMSO) (test concentration not listed) | hit rate 1.1% among 66,000; in the data active = normalised signal below about 0.5
Target sequence (O95931 whole entry, looked up): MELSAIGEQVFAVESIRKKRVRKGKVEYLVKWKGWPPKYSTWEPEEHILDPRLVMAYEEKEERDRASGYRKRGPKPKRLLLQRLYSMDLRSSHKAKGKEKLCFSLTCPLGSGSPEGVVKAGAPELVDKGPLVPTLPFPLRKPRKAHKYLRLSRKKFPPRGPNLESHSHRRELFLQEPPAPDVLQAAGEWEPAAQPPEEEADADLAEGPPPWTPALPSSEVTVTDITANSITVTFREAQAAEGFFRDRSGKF
Starred values were filed as active, the others as inactive; ! = not active in a repeat.

SMILES	CBX7 AlphaScr
O=C(Nc1ccc(S(=O)(=O)Nc2ncccn2)cc1)c1cccnc1	0.97
COc1ccc(-c2csc(Nc3ccccc3OC)n2)cc1Br	0.81
c1ccc(Nc2c(-c3ccc(N4CCOCC4)cc3)nc3ccccn23)cc1	1.1
CC(=O)NCCc1nc2ccccc2n1Cc1c(F)cccc1Cl	0.9
Cc1cccc(NC2c3ccccc3C(=O)N2c2ccc(Cl)cn2)c1C (stereo not given)	0.93
Cc1ccc(-c2cc(-c3ccccc3C)no2)c(O)c1	1.3
Cc1ccc(-c2noc(CC3CCCCC3)n2)cc1	1.5
CCc1cc(-c2[nH]ncc2-c2ccc3c(c2)OCCO3)c(O)cc1O	0.69
Cc1ccc(Nc2c(-c3c[nH]c4ccccc34)nc3ccc(Br)cn23)cc1	0.49*
O=C(Cn1c(SCc2ccccc2F)nc2ccncc21)N1CCCC1	1
COc1ccc(C2c3c(-c4ccccc4)n[nH]c3C(=O)N2c2ccccc2)cc1 (stereo not given)	0.38*
CCCn1cnc2cc(NCc3ccc(Br)cc3)ccc21	0.33*
CCCN(CCC)S(=O)(=O)c1ccc(C(=O)Nc2nc(-c3ccncc3)cs2)cc1	0.97
O=C(NC(c1ccccc1)c1ccccc1)C1CCCN(S(=O)(=O)c2cccc3cccnc23)C1 (stereo not given)	0.88
CCOc1ccc(CN(C)CCc2ccccn2)cc1	0.47*
CCc1cc(-c2n[nH]c(C)c2Oc2ccccc2)c(O)cc1OC	0.6
O=C1CC(NCC(O)c2ccccc2)C(=O)N1c1ccc(Cl)cc1 (stereo not given)	1
CN(C)c1ccc(CNC(=O)c2ccc(CNc3c(N4CCCCC4)c(=O)c3=O)cc2)cc1	0.89
COc1ccc(-c2csc(Nc3ccc(O)cc3)n2)cc1OC	0.77
O=C(COc1ccccc1)NC1CCS(=O)(=O)C1 (stereo not given)	1.3
COc1ccc(CCNc2oc(COc3ccc(F)cc3)nc2C#N)cc1OC	0.55
Cc1cccn2c(Nc3ccccc3)c(-c3ccccn3)nc12	0.87
Oc1c(C(Nc2ccccn2)c2ccccc2)ccc2cccnc12 (stereo not given)	0.01*
Cc1[nH]c2ccc(OCc3ccccc3)cc2c1CCNC(=O)COc1ccc(F)cc1F	0.53
Cc1ccnc(N2C(=O)c3ccccc3C2Nc2c(C)cc(C)cc2C)c1 (stereo not given)	1
SMILES	CBX7 AlphaScr
COc1ccc(C2CC(C(F)(F)F)n3nc(C(=O)NC4CCCCC4)c(Cl)c3N2)cc1 (stereo not given)	0.99
Cc1ccc(NCC(O)Cn2c3c(c4cc(C)ccc42)CCCC3)c(C)c1 (stereo not given)	0.47*
Cn1nc(CC(=O)Nc2ccc(C(F)(F)F)cc2)c2ccccc2c1=O	1
COc1ccc(-c2nnc(Nc3ccc(Cl)cc3)c3ccccc23)cc1	0.97
CCN(CC)Cc1c(C)[nH]c2ccccc2c1=O	1
Cc1ccc(C)c(NC(=O)CSc2nccn2-c2ccc(Cl)cc2)c1	0.8
Clc1ccc(-c2csc(Nc3ccc4c(c3)OCO4)n2)cc1	0.64
Cc1ccc(CN2C(=O)C(C(C)C(=O)NC3CCCC(C)C3C)Sc3ccccc32)cc1 (stereo not given)	0.93
Cc1ccc2c(c1)c1c3n2CCN(CCC(N)=O)C3CCC1 (stereo not given)	0.97
Cc1ccc2nc(-c3cccnc3)c(Nc3ccc4c(c3)OCCO4)n2c1	1
Oc1ccccc1-c1nc(-c2ccccc2)c(-c2ccc(F)cc2)[nH]1	0.58
Cc1ccccc1NC(=O)NCCCN1CCN(c2ccccc2F)CC1	1.2
Cc1ccccc1Nc1c(-c2c[nH]c3ccccc23)nc2ccc(Br)cn12	0.53
COc1ccc(CNc2ccc3c(c2)nc(C)n3Cc2ccccc2)cc1OC	0.4*
Cc1ccc(S(=O)(=O)CCc2nc3ccccc3n2CCC#N)cc1	1
CCn1c(SCC(=O)Nc2nc(C)cs2)nnc1-c1c[nH]c2ccccc12	1.2
C=CCN(CC=C)S(=O)(=O)c1ccc(C(=O)Nc2nnc(COC)o2)cc1	0.069*
CCOc1ccccc1N(CC(=O)N1CCN(c2ccccc2)CC1)S(=O)(=O)c1ccccc1	0.95
COc1cc(C(=O)Nc2ccccn2)cc(OC)c1OC	1.1
COc1ccc(N2CCN(C(c3cccs3)C(C)NS(=O)(=O)c3ccc(F)cc3)CC2)cc1 (stereo not given)	0.49*
O=C(NCc1ccc2c(c1)OCO2)C1CCC(=O)N1CCc1ccccc1 (stereo not given)	1
Cc1nn(C)c(C)c1S(=O)(=O)N(CC(=O)N1CCN(C)CC1)c1ccc(C(C)C)cc1	0.99
Cc1ccccc1Nc1nnc(-c2ccc(C)c(S(=O)(=O)NCc3ccccn3)c2)c2ccccc12	0.92
Cc1oc(-c2ccccc2F)nc1CS(=O)(=O)CC(=O)NCCCN1CCc2ccccc2C1	0.92
CC1CCCN(S(=O)(=O)c2ccc3c(c2)CCN3C(=O)C2CCC2)C1 (stereo not given)	1
SMILES	CBX7 AlphaScr
CC1=Nc2cc(C(=O)N3CCCC3)ccc2Sc2c(C)ccc(C)c21	0.93
COc1cc2c(cc1OC)C(c1ccccc1OC(C)C)CC(=O)N2 (stereo not given)	0.97
CCOc1ccc(N2C(=O)c3cccnc3C2Nc2ccc(C)c(C)c2)cc1 (stereo not given)	0.81
CCCCN(CCCC)S(=O)(=O)c1ccc(C(=O)Nc2nc(-c3ccncc3)cs2)cc1	1
Cc1nc(Nc2c(F)cccc2F)c2c(C)c(C)sc2n1	0.89
CCc1ccccc1NC(=O)C(C)N1C(=O)c2ccccc2C1=O (stereo not given)	0.98
COc1ccccc1-c1nc(-c2ccc(NC(=O)c3ccncc3)cc2)no1	1
Cc1ccc(Nc2c(-c3cccnc3)nc3cc(C)ccn23)cc1	0.91
O=C(Nc1nc(-c2ccccn2)cs1)c1ccc(S(=O)(=O)N2CCOCC2)cc1	0*
CC1CN(S(=O)(=O)c2ccc(C(=O)Nc3nnc(-c4ccccc4Cl)o3)cc2)CC(C)O1 (stereo not given)	0.041*
Cc1cccc(CC(=O)NCCc2cc3ccc(C)cc3[nH]c2=O)c1	1
Cc1noc(C)c1C(=O)N1CCC(C(O)(c2ccccc2)c2ccccc2)CC1	1
CC(C)CCNC(=O)CN1C(=O)COc2ccc(S(=O)(=O)N3CCCCCC3)cc21	1
COC(=O)c1c[nH]n2c(=O)c(Cc3ccc(C)cc3)c(C)nc12	1.2
Cc1nc2cc(C(=O)NCCc3ccccc3)ccc2n1-c1cccc(Cl)c1	0.75
CC(NC(=O)C1(NS(=O)(=O)c2cccc3cccnc23)CCCCC1)c1ccccc1 (stereo not given)	1
O=C(c1cnc(N2CCN(c3ccccn3)CC2)c2ccccc12)N1CCN(c2ccc(F)cc2)CC1	0.88
NC(=O)c1oc2ccccc2c1NC(=O)c1ccc(S(=O)(=O)N2CCOCC2)cc1	1
COc1ccccc1-c1c(C)nn2c(NCc3cccnc3)cc(C)nc12	1.1
CN1CCN(c2oc(-c3ccccc3F)nc2C#N)CC1	1.2
O=C1c2ccccc2C(=O)N1c1cccc(-c2csc(Nc3ccc(Oc4ccccc4)cc3)n2)c1	0.74
COC(=O)c1c[nH]n2c(NC3CCC(C)CC3)c(-c3ccc(OC)c(OC)c3)nc12 (stereo not given)	0.27*
O=C(CSc1nnc(Cc2cc(=O)[nH]c(=O)[nH]2)n1-c1ccc(F)cc1)Nc1ccc2c(c1)OCO2	0.99
Cc1ccc(-c2nc3ccccn3c2Nc2ccc3c(c2)OCO3)cc1	0.35*
COc1ccc(C(=O)Nc2nnc(-c3ccccc3)o2)cc1OC	0.61
COc1ccc(-c2nnc(Nc3ccc4c(c3)OCO4)c3ccccc23)cc1	0.53

Bioassay records deposited in PubChem by Bradner/Qi Labs at DFCI.
